Screening results (PubChem BioAssay)
TGFb inhibitor – qHTS for Inhibitors of TGF-b | Potency, µM (titrated, usually from 46.1 µM), for inactives: top-dose activity, negative = inhibition, usual class: inhibitors | 410,000 compounds, 1.2% hits | HepG2 CAGA-GFP TGF-b/SMAD3 reporter, GFP fluorescence, 18 h; TGF-beta stimulated, 500 pg/mL final; further: on the % scale 0 is the no-effect control and ±100 the full control effect; nearly all actives have a fitted effect of over 65% in size
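First, reporter cells (HEPG2 CAGA-GFP) rested 2 h at 37 degrees C. Next, compounds were pinned in and TGF-beta added to 500 pg/mL final. After 18 h, GFP was imaged per cell and summed per well.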
DT40 TDP1 CPT – qHTS for Inhibitors of human tyrosyl-DNA phosphodiesterase 1 (TDP1): qHTS in cells in presence of CPT; chicken DT40 Tdp1-/-;hTDP1 cells + 20 nM CPT, ATP luminescence, 48 h; Potency, µM (titrated, usually from 46.2 µM), for inactives: top-dose activity change, negative = growth inhibition, hits mostly inhibitors; 420,000 compounds, 12% hits; AID 686979, 2013; further: on the % scale 0 is the no-effect control and ±100 the full control effect; nearly all actives have a fitted effect of over 55% in size
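Cell growth measured by CellTiter-Glo luminescence after a minimum 48 h, 37 C compound exposure with 20 nM CPT in Tdp1-knockout DT40 cells stably expressing hTDP1, seeded 400/well; qHTS titration format.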
DT40 TDP1 no CPT – qHTS for Inhibitors of human tyrosyl-DNA phosphodiesterase 1 (TDP1): qHTS in cells in absence of CPT | Potency, µM (highest dose often 46.2 µM), inactives show at the highest dose activity change, negative = growth inhibition, usual class: inhibitors | DT40 Tdp1-/- hTDP1 cells, no CPT, ATP luminescence, 48 h | 420,000 compounds, 15% hits; further: on the % scale 0 is the no-effect control and ±100 the full control effect; nearly all actives have a fitted effect of over 55% in size
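Chicken DT40 Tdp1-/- cells stably complemented with human TDP1 were seeded at 400 cells/well with DMSO in place of 20 nM camptothecin. After compound pinning, cells grew at least 48 hr at 37 °C; viability read by CellTiter-Glo luminescence.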
HepG2 tox – qHTS for Inhibitors of TGF-b: Cytotox Counterscreen; HepG2 CAGA-GFP viability, ATP luminescence, 18 h; Potency, µM (titrated, usually from 46.1 µM), for inactives: at the top dose activity change, negative = cytotoxicity, actives largely listed as cytotoxic; 410,000 compounds, 0.76% hits; AID 588856, 2011
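HepG2 CAGA-GFP cells (1000/well, DMEM with 1% FBS) received compound, then TGF-beta at 500 pg/mL final, and were incubated 18 hours at 37 degrees C. Viability was read by CellTiter-Glo luminescence. Media-only wells were set as complete cell-killing and DMSO as no toxicity.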
ATXN2 expr inh – Primary qHTS for Inhibitors of ATXN expression; 360,000 compounds, 0.72% hits; AID 1745845, 2022; Potency, µM (top dose mostly 57 µM), inactives show at the highest dose activity change, negative = inhibition, usual class: inhibitors; HEK-293 ATXN2-luciferase reporter, luminescence, 24 h; further: on the % scale 0 is the no-effect control and ±100 the full control effect; nearly all actives have a fitted effect of over 55% in size
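ATXN2-luciferase reporter cells (luciferase flanked by upstream and downstream ATXN2 gene portions) were treated 24 h at 37 °C with compounds at up to 57 uM. SteadyGlo luminescence gave expression; GF-AFC fluorescence gave viability.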
ATXN viability – Viability Counterscreen for Primary qHTS for Inhibitors of ATXN expression; Potency, µM (series often up to 56.7 µM), most hits filed as cytotoxic; S2 cells (HEK-293 line with an ATXN2-luciferase reporter) viability, CellTiter-Fluor protease fluorescence, 24 h; 400,000 compounds, 0.49% hits; AID 651635, 2014; further: nearly all actives have a fitted effect of over 40% in size
* = called active by the depositor; i = inactive; ? = inconclusive; · = not tested or not shown; [ ] = another dose, or the depositor's remark. Compounds with a hit are over-represented: about 17% of the library has one in this group of screens. The call rests on the fitted dose curve; in most records, active means well fitted curve in the direction sought with a large enough effect; inconclusive means small, poorly fitted or top-dose-only effect, or another doubt; inactive means no such curve, though single readings can be large; an effect the other way counts as inactive or inconclusive. Potency means the concentration at half of the fitted maximal effect.

SMILES	TGFb inhibitor	DT40 TDP1 CPT	DT40 TDP1 no CPT	HepG2 tox	ATXN2 expr inh	ATXN viability
CC1(C)C[C@H]2C=C(C=O)[C@]3(C=O)C[C@]3(C)[C@H]2C1	?	0.92µM*	0.82µM*	10µM*	3.5µM*	7.1µM*
CC(CN(C)C1CCN(C)CC1)c1ccccc1 (configuration not stated)	0%	-9%	2%	-2%	-30%	i
Cc1cccc(NC(=S)N2CC3CC(C2)c2cccc(=O)n2C3)c1C (configuration not stated)	?	-13%	-17%	4%	7%	i
CCn1c(O)c(C=NCCc2c[nH]c3ccccc23)c(=O)[nH]c1=O	3%	-15%	-17%	-13%	-13%	i
O=C(CCCCCCCCCCC(=O)NCc1cccnc1)NCc1cccnc1	6%	?	?	-16%	27%	i
NCC[C@H](O)C(=O)N[C@@H]1C[C@H](N)[C@@H](O[C@H]2O[C@H](CN)[C@@H](O)[C@H](O)[C@H]2N)[C@H](O[C@@H]2O[C@H](CO)[C@@H](O)[C@H]2O)[C@H]1O	·	-4%[21.1 µM]	-1%[21.1 µM]	·	·	i
O=c1c2ccccc2nc(/C=C\c2ccccc2[N+](=O)[O-])n1-c1ccccc1O	?	?	23µM*	6%	-1%	?
CNC(=O)Oc1ccc(-c2cn3cc(C)ccc3n2)cc1	-26%	?	12µM*	-61%	8.9µM*	i
Cc1cccc(NC2=NCCCS2)c1	-7%	10%	5%	0%	·	i
[N-]=[N+]=NCc1cn2cccnc2n1	3%	12%	-7%	-11%	-3%	i
COc1ccc(C(c2nnnn2Cc2ccccc2)N2CCC(n3c(=O)[nH]c4ccccc43)CC2)cc1 (configuration not stated)	?	18µM*	16µM*	1%	?	·
COc1cc(OC)c(OC)cc1C=O	-2%	7%	?	-53%	-3%	i
COC(=O)C1=C(c2ccc(-c3ccccc3)c(F)c2)C[C@@H]2CC[C@H]1N2C(=O)N1CCc2cc(OC)c(OC)cc2C1	-28%	?	?	-13%	?	?
CC(C)(COC(=O)C(c1ccccc1)c1ccccc1)CN1CCOCC1	0%	?	21µM*	-11%	0%	i
O=C(CN1CCCC1)c1ccccc1	-1%	?	?	-2%	·	·
COc1ccc(OC)c(N2C(=O)CC(=O)NC2=O)c1	18%	4%	5%	-1%	·	i
O=c1c2ccccc2nc(/C=C\c2ccc(F)cc2)n1-c1ccccc1F	-2%	23µM*	?	8%	·	·
C[C@@H](C(=O)OC1C[C@H]2CC[C@@H](C1)N2C)c1ccc(Br)cc1 (some centres not stated)	·	30µM*	27µM*	·	·	·
O=c1c2ccccc2nc(/C=C/c2ccc3c(c2)OCO3)n1-c1ccccc1	-27%	?	23µM*	0%	-2%	i
CSc1nc(C)c(Br)c(N2CC2)n1	-8%	-25%	?	-13%	1%	i
Cc1cc(C)cc(NC(=O)CN2C(=O)CN=C(c3ccccc3)c3cc(Cl)ccc32)c1	?	21µM*	?	-46%	·	·
CN1CC[C@@]2(c3cccc(O)c3)Cc3nc4ccccc4cc3C[C@H]2C1	·	27µM*	?	·	·	·
O=C1NC(=O)C(=Cc2coc3ccc(O)cc3c2=O)C(=O)N1	-1%	16µM*	21µM*	1%	·	i
COc1ccc(C2CC(=O)Nc3cc4c(cc32)OCO4)c(OC)c1 (configuration not stated)	·	?	15µM*	-14%	·	·
COC(=O)C1=CO[C@H](C)[C@H]2CN3CC[C@@]4(C(=O)Nc5ccccc54)[C@@H]3C[C@H]12	-6%	4%	?	-30%	-2%	i
SMILES	TGFb inhibitor	DT40 TDP1 CPT	DT40 TDP1 no CPT	HepG2 tox	ATXN2 expr inh	ATXN viability
O=C(O)[C@H](O)[C@@H](O)C(=O)O	-4%	16%	19%	-9%	-4%	i
O=C(NCC1=C(c2ccc3ccccc3c2)C[C@@H]2CC[C@H]1N2Cc1ccco1)c1cccnc1	-7%	-27%	?	-21%	-1%	?
Cc1ccc(-c2nc(CN3C(=O)CN=C(c4ccccc4Cl)c4cc(Cl)ccc43)c(C)o2)cc1	?	16µM*	15µM*	-44%	-9%	?
NC(Cc1ccc(C(F)(F)F)cc1)c1csc(Nc2nncc3ccccc23)n1 (configuration not stated)	?	13µM*	21µM*	-79%	?	?
O=[N+]([O-])c1ccc(N2CCCC2)c(F)c1Br	-15%	13µM*	23µM*	1%	-1%	i
O=C(CCCc1nc(-c2ccc(Cl)cc2)no1)NCC1CCCO1 (configuration not stated)	-8%	?	18µM*	-4%	-29%	i
O=C(CCS(=O)(=O)c1ccc(Cl)cc1)Nc1cccc(S(=O)(=O)N2CCCCCC2)c1	?	?	?	0%	-9%	?
CCN(CC)P(=O)(Oc1ccccc1)Oc1ccccc1	-22%	?	?	-25%	·	i
